Out of some 300,000 compounds screened, about 2,700 (0.9%) were called active.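 Rule for the calls: active = mean inhibition of at least 30% with at least half of replicates also reaching 30%; inconclusive = no clear call, values can overlap the other calls; inactive = the rest.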 What follows is part of a selection rich in actives, with near analogues and random picks from the rest.

The target of the test is Golgi-associated PDZ and coiled-coil motif-containing protein (Homo sapiens) (UniProt Q9HD26). Nature of the test: untagged CAL PDZ binding inhibitors, primary screen, biochemical, fluorescence polarization, HTS (AID 602252).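 Note: 0% = DMSO neutral control and 100% = excess unlabeled competitor peptide PRC23.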 Particulars: purified CAL PDZ, TMR-peptide fluorescence polarization, 1 h; at 24.9 µM; hits give high values. A general note: Fluorescence polarisation rises when a labelled molecule tumbles more slowly, as on binding a larger partner.
For the molecule `O=S(=O)(Cc1ccc(Cl)cc1Cl)c1ccc(Cl)cc1`, the inhibition is -1.54% (inactive).
Turning to `COc1ccc(CNc2nc(NCc3ccc(OC)cc3)c3ncn(C4CCCC4)c3n2)cc1`, the inhibition was 2.25% (inactive).
Turning to `Cc1ccc(CNC(=O)C(=O)c2cn(CC(=O)N3CCOCC3)c3ccccc23)cc1`, the inhibition is -3.01% (inactive).
Consider `CC(C)/C=N/NC(=O)c1cc(Br)ccc1O`, for which the inhibition was -1.22% (inactive).
As for `O=C(NCc1ccccc1Cl)C1CCN(S(=O)(=O)N2CCOCC2)CC1`, the inhibition was 137% (active).
Turning to `O=C(CSc1cccc[n+]1[O-])c1ccc(Cl)cc1`, the inhibition is 51.8% (active).
In the case of `CCN(CC)S(=O)(=O)c1cccc(NC(=O)c2ccc(S(=O)(=O)N3CCCC3)cc2)c1` it was -1.26% (inactive).
For `CSCCC1NC(=O)N(CC(=O)Nc2cccc(S(=O)(=O)N3CCCCCC3)c2)C1=O` (stereo unspecified), the inhibition is -13.3% (inactive).
In the case of `COc1ccc(N2CCN(C(CNS(=O)(=O)c3ccc(C)cc3)c3ccccc3)CC2)cc1` (stereo unspecified) it was -2.12% (inactive); in that of `Cc1cnc(NC(=O)c2ccc(Cl)nc2)s1`, 5.61% (inactive); in that of `Cc1oc2nc(SCC(=O)Nc3ccc(S(N)(=O)=O)cc3)nc(NC(=O)c3ccccc3)c2c1C`, 30.6% (active).
Turning to `CN(C(=O)CSc1nnc(Nc2ccccc2)s1)C1CCS(=O)(=O)C1` (stereo unspecified), the inhibition is -5.88% (inactive).
In the case of `COc1ccc(Nc2ncnc3sc(-c4ccccc4)cc23)c(OC)c1` it was 179% (active); in that of `Cc1cc(C)c2c(-n3cccc3)c(NC(=O)OCc3ccccc3)sc2n1`, -1.91% (inactive); in that of `CCC(CO)Oc1cc(NCc2ccccc2)c2ncn(C3CCCC3)c2c1` (stereo unspecified), 2.05% (inactive).
As to `O=C(O)c1ccc(NN=CC2=C(N3CCOCC3)/C(=C/c3ccccc3)CC2)cc1`, the inhibition is -3.09% (inactive).
In the case of `O=C1c2oc3ccccc3c(=O)c2C(c2cccc(O)c2)N1c1ccccn1` (stereo unspecified) it was -1.77% (inactive); in that of `O=c1oc2ccccc2c(=O)c2ccccc12`, 39.9% (active).
In the case of `CC(C)OC(=O)c1ccc(NCc2cc(O)ccc2O)cc1Cl` it was 0.191% (inactive); in that of `O=C(Nc1nnc(-c2ccccc2)o1)c1cccc(S(=O)(=O)N2CCOCC2)c1`, 7.28% (inactive); in that of `O=C(Nc1nnc(SCc2ccccc2Cl)s1)c1cccc([N+](=O)[O-])c1`, -3.54% (inactive).
Turning to `O=C(N/N=C/c1ccc(OCc2ccccc2)cc1)c1ccc(O)cc1`, the inhibition is 83.5% (active).
Consider `COc1cc(OC)cc(-c2cc3ccc(F)cc3cn2)c1`, for which the inhibition was -1.91% (inactive).
On to `O=C(CC1Sc2ccccc2NC1=O)NNc1ccc(Cl)c(Cl)c1` (stereo unspecified), for which the inhibition is -5.96% (inactive).
In the case of `COc1ccc(Cl)cc1NC(=O)C1CC(=O)N(c2ccc(F)cc2)C1` (stereo unspecified) it was -7.15% (inactive); in that of `Cc1ccc(C(=O)N2CCN(C(=O)N3CCOCC3)CC2)cc1`, -4.62% (inactive).
Consider `CC(=O)Nc1ccc(S(=O)(=O)Nc2ccc(N3CCCCC3)cc2)cc1`, for which the inhibition was -0.222% (inactive).
Regarding `CCCNC(=O)CCc1c(C)nc2c(c(C)nn2-c2ccccc2)c1C`, the inhibition is -0.965% (inactive).
For the molecule `COc1ccc2c(c1)C(=O)CC(c1ccccc1)O2` (stereo unspecified), the inhibition was 16.3% (inactive).
Turning to `CCCCCCn1c(SCC(=O)c2ccccc2)nc2c1c(=O)[nH]c(=O)n2C`, the inhibition was -0.797% (inactive).
In the case of `CC(C)c1ccc(C=NNc2ccc([N+](=O)[O-])cn2)cc1` it was -3.5% (inactive); in that of `Cn1nc(C(C)(C)C)c([N+](=O)[O-])c1C(N)=O`, -0.311% (inactive); in that of `Cn1c(=O)c(C(=O)Nc2ncccn2)c(O)c2ccccc21`, 35% (active).
Consider `CC1CC(C)CN(C(=O)C2CC(=O)N(c3ccc(F)cc3)C2)C1` (stereo unspecified), for which the inhibition was -2.8% (inactive).
In the case of `CCO[C@H]1OC(C(=O)N2CCCCCCC2)=C[C@@H](c2ccc(C(F)(F)F)cc2)[C@@H]1CCCO` it was -1.81% (inactive); in that of `O=C1NC(c2ccccc2)Cc2ccncc21` (stereo unspecified), 0.221% (inactive).
In the case of `CCOC(=O)c1c(-c2ccc(-c3ccccc3)cc2)csc1NC(=O)CCC(=O)O` it was 39.2% (active).
For `CC(C)(C)c1nnc2sc(SCC(O)=C(C#N)c3nc4ccccc4[nH]3)nn2c1=O`, the inhibition was 43.7% (active).
Consider `CCOC(=O)c1sc2nc(CSCC(=O)OCc3ccc(C(=O)OC)o3)[nH]c(=O)c2c1C`, for which the inhibition is -1.2% (inactive).
In the case of `CN(Cc1ccc(F)cc1)C(=O)COc1ccc2ccccc2c1` it was -2.25% (inactive); in that of `CN(Cc1ccccn1)Cc1nc(-c2ccc(Cl)cc2)no1`, -1.29% (inactive).
Take `CC(=O)c1ccc(NC(=O)C(C)OC(=O)c2ccc(NS(=O)(=O)c3ccc4[nH]c(=O)[nH]c4c3)cc2)cc1` (stereo unspecified): the inhibition was -8.65% (inactive).
In the case of `O=C(CSc1nc2ccccc2c(=O)n1-c1ccccc1F)N1CCOCC1` it was -2.27% (inactive).
In the case of `COc1ccc(CC(NC(C)=O)C(=O)NC2CCN(C(=O)C3CC3)CC2)cc1OC` (stereo unspecified) it was 5.28% (inactive); in that of `COc1cccc2oc(CCc3ccccc3)cc(=O)c12`, -0.506% (inactive); in that of `OC(c1nc2ccc(F)cc2[nH]1)C(O)c1nc2ccc(F)cc2[nH]1` (stereo unspecified), 37% (active).
With `COc1ccc(S(=O)(=O)N2CCc3ccccc32)cc1C(=O)Nc1cc(S(C)(=O)=O)ccc1Cl`, the inhibition was -5.31% (inactive).
Regarding `CC(=O)Oc1ccc(OC(C)=O)c2c1C1C=CC2CC1`, the inhibition was 3.2% (inactive).
For the molecule `FC(F)(F)Oc1ccc(NC(=S)NCc2ccccc2)cc1`, the inhibition is 2.02% (inactive).
`O=C(Cn1cnc2c(cnn2-c2ccccc2)c1=O)NCc1ccccc1`: the inhibition was 2.18% (inactive).
For the molecule `C=CCCC(=O)N1C[C@H]2CON(C)[C@H]2C[C@H]1c1cccc(Nc2ccccc2)c1`, the inhibition is 1.45% (inactive).
In the case of `CCOc1ccc(S(=O)(=O)N2CCN(C(=O)c3oc4ccccc4c3C)CC2)cc1` it was 2.11% (inactive); in that of `O=C(Cn1c(-c2cncs2)nc2ccccc21)NC1CCCC1`, 41.1% (active).
Take `COc1cccc(NC(=O)C(=O)c2cn(CC(=O)N3CCOCC3)c3ccccc23)c1`: the inhibition was -2.58% (inactive).
In the case of `O=C(O)c1cnn2c(C(F)(F)F)cc(-c3ccccc3)nc12` it was 0.025% (inactive); in that of `CC(C)n1cnc2c(NCc3ccccc3)cc(OCC3CCN(C)CC3)cc21`, 3.01% (inactive).

One may read the inhibition as the drop in the measured response relative to a control, in per cent.

Source of the values: PubChem BioAssay AID602252 (Broad Institute, 2012).
